# Test results taken from publication PMC11006913.
# Numbering of substitutions follows the chain as printed.
# How the values were obtained:
# Test in all cases: PBM; 200 nM protein, PBS
# Details in all cases: dsDNA, one strand shown
# [1] = target: HOXB6 (Homo sapiens, UniProt P17509 132-218, K202E)
# [2] = target: T1, NKX2-6 (Homo sapiens, UniProt A6NCS4 118-204)
# T1 sequence: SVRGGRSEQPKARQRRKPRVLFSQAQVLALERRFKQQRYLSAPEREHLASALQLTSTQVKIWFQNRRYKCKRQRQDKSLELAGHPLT
# [3] = target: T2, NKX2-6 (Homo sapiens, UniProt A6NCS4 118-204, F151L)
# T2 sequence: T1 sequence with F34L
# [4] = target: HOXB6 (Homo sapiens, UniProt P17509 132-218)
# [5] = target: PROP1 (Homo sapiens, UniProt O75360 56-141)
# [6] = target: PROP1 (Homo sapiens, UniProt O75360 56-141, R99H)
# [7] = target: PROP1 (Homo sapiens, UniProt O75360 56-141, F88S)
# [8] = target: HOXD13 (Homo sapiens, UniProt P35453 263-343, T313R)
# [9] = target: HOXD13 (Homo sapiens, UniProt P35453 263-343)
# [10] = target: HOXD13 (Homo sapiens, UniProt P35453 263-343, T313A)
# [11] = target: MSX2 (Homo sapiens, UniProt P35548 130-214)
# [12] = target: MSX2 (Homo sapiens, UniProt P35548 130-214, F161Y)
# [13] = target: T3, SIX6 (Homo sapiens, UniProt O95475 114-200, L143I)
# T3 sequence: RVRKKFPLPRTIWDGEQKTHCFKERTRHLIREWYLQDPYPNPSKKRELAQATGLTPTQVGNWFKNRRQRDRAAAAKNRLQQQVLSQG
# [14] = target: ALX1 (Homo sapiens, UniProt Q15699 118-204, L144V)
# [15] = target: ALX1 (Homo sapiens, UniProt Q15699 118-204, L144R)
# [16] = target: NKX3-2 (Homo sapiens, UniProt P78367 192-278, P234S)
# [17] = target: ALX1 (Homo sapiens, UniProt Q15699 118-204)
# [18] = target: NKX3-2 (Homo sapiens, UniProt P78367 192-278)
# [19] = target: T4, NKX2-4 (Homo sapiens, UniProt Q9H2Z4 175-261)
# T4 sequence: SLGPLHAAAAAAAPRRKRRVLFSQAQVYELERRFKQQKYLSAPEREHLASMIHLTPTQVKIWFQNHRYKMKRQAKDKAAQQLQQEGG
# [20] = target: T5, NKX2-4 (Homo sapiens, UniProt Q9H2Z4 175-261, R246Q)
# T5 sequence: T4 sequence with R72Q
# [21] = target: ALX3 (Homo sapiens, UniProt O95076 139-225, N203Q)
# [22] = target: ALX3 (Homo sapiens, UniProt O95076 139-225)
# [23] = target: ALX3 (Homo sapiens, UniProt O95076 139-225, L168Q)
# [24] = target: ALX3 (Homo sapiens, UniProt O95076 139-225, L168V)
# [25] = target: ALX3 (Homo sapiens, UniProt O95076 139-225, N203S)
# [26] = target: HOXA2 (Homo sapiens, UniProt O43364 129-215, R185T)
# [27] = target: HOXA2 (Homo sapiens, UniProt O43364 129-215, R185K)
# [28] = target: HOXA2 (Homo sapiens, UniProt O43364 129-215, Y150S)
# [29] = target: HOXA2 (Homo sapiens, UniProt O43364 129-215)
# [30] = target: PITX2 (Homo sapiens, UniProt Q99697 72-157)
# [31] = target: VAX1 (Homo sapiens, UniProt Q5SQQ9 86-172)
# [32] = target: VAX1 (Homo sapiens, UniProt Q5SQQ9 86-172, T142I)
# [33] = target: VAX1 (Homo sapiens, UniProt Q5SQQ9 86-172, K157R)
# [34] = target: T6, SIX6 (Homo sapiens, UniProt O95475 114-200, L143M)
# T6 sequence: T3 sequence with I30M
# Sequence of HOXB6 (Homo sapiens, UniProt P17509 132-218) (P17509 132-218): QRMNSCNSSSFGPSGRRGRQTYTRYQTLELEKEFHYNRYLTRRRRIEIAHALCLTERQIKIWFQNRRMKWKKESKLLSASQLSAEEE
# Sequence of HOXD13 (Homo sapiens, UniProt P35453 263-343) (P35453 263-343): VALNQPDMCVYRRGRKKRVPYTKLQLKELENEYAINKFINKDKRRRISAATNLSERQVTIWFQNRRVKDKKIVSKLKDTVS
# Sequence of HOXD13 (Homo sapiens, UniProt P35453 263-343, T313A) (P35453 263-343 T313A): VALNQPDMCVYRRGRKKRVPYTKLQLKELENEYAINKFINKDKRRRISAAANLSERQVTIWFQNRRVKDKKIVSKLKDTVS
# Sequence of HOXB6 (Homo sapiens, UniProt P17509 132-218, K202E) (P17509 132-218 K202E): as the sequence (P17509 132-218) above, with K71E counted along it
# Sequence of HOXD13 (Homo sapiens, UniProt P35453 263-343, T313R) (P35453 263-343 T313R): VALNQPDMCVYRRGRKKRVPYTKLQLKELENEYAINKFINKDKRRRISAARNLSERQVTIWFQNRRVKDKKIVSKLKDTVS
# Sequence of ALX3 (Homo sapiens, UniProt O95076 139-225, N203S) (O95076 139-225 N203S): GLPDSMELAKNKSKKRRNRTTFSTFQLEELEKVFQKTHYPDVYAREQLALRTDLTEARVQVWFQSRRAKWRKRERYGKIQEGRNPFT
# Sequence of HOXA2 (Homo sapiens, UniProt O43364 129-215, R185K) (O43364 129-215 R185K): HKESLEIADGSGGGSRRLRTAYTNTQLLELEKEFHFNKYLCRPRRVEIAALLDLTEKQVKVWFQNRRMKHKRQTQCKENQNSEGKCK
# Sequence of HOXA2 (Homo sapiens, UniProt O43364 129-215) (O43364 129-215): as the sequence (O43364 129-215 R185K) above, with K57R counted along it
# Sequence of HOXA2 (Homo sapiens, UniProt O43364 129-215, R185T) (O43364 129-215 R185T): as the sequence (O43364 129-215 R185K) above, with K57T counted along it
# Sequence of HOXA2 (Homo sapiens, UniProt O43364 129-215, Y150S) (O43364 129-215 Y150S): as the sequence (O43364 129-215 R185K) above, with Y22S, K57R counted along it
# Sequence of ALX3 (Homo sapiens, UniProt O95076 139-225, N203Q) (O95076 139-225 N203Q): as the sequence (O95076 139-225 N203S) above, with S65Q counted along it
# Sequence of VAX1 (Homo sapiens, UniProt Q5SQQ9 86-172, K157R) (Q5SQQ9 86-172 K157R): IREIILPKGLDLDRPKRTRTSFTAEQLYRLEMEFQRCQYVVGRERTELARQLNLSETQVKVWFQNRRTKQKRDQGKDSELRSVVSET
# Sequence of VAX1 (Homo sapiens, UniProt Q5SQQ9 86-172) (Q5SQQ9 86-172): as the sequence (Q5SQQ9 86-172 K157R) above, with R72K counted along it
# Sequence of ALX1 (Homo sapiens, UniProt Q15699 118-204) (Q15699 118-204): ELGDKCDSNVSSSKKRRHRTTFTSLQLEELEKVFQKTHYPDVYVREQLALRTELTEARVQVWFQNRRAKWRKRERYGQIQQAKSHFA
# Sequence of ALX3 (Homo sapiens, UniProt O95076 139-225, L168Q) (O95076 139-225 L168Q): as the sequence (O95076 139-225 N203S) above, with L30Q, S65N counted along it
# Sequence of ALX1 (Homo sapiens, UniProt Q15699 118-204, L144V) (Q15699 118-204 L144V): as the sequence (Q15699 118-204) above, with L27V counted along it
# Sequence of MSX2 (Homo sapiens, UniProt P35548 130-214) (P35548 130-214): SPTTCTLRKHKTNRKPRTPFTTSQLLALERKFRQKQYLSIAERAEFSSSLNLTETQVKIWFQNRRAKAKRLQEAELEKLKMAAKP
# Sequence of PROP1 (Homo sapiens, UniProt O75360 56-141) (O75360 56-141): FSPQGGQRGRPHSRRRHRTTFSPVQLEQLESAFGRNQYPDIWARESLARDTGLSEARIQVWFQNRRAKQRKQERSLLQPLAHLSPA
# Sequence of PROP1 (Homo sapiens, UniProt O75360 56-141, R99H) (O75360 56-141 R99H): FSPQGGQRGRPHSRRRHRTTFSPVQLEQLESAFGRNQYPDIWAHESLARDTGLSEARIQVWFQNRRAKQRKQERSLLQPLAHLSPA
# Sequence of ALX1 (Homo sapiens, UniProt Q15699 118-204, L144R) (Q15699 118-204 L144R): as the sequence (Q15699 118-204) above, with L27R counted along it
# Sequence of MSX2 (Homo sapiens, UniProt P35548 130-214, F161Y) (P35548 130-214 F161Y): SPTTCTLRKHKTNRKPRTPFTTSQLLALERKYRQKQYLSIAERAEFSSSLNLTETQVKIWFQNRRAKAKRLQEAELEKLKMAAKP
# Sequence of PROP1 (Homo sapiens, UniProt O75360 56-141, F88S) (O75360 56-141 F88S): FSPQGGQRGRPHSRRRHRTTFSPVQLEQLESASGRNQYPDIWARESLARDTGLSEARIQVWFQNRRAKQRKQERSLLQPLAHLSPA
# Sequence of NKX3-2 (Homo sapiens, UniProt P78367 192-278) (P78367 192-278): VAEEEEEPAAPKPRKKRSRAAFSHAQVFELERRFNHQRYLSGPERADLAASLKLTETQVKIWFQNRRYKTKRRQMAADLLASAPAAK
# Sequence of VAX1 (Homo sapiens, UniProt Q5SQQ9 86-172, T142I) (Q5SQQ9 86-172 T142I): as the sequence (Q5SQQ9 86-172 K157R) above, with T57I, R72K counted along it
# Sequence of ALX3 (Homo sapiens, UniProt O95076 139-225) (O95076 139-225): as the sequence (O95076 139-225 N203S) above, with S65N counted along it
# Sequence of NKX3-2 (Homo sapiens, UniProt P78367 192-278, P234S) (P78367 192-278 P234S): as the sequence (P78367 192-278) above, with P43S counted along it
# Sequence of ALX3 (Homo sapiens, UniProt O95076 139-225, L168V) (O95076 139-225 L168V): as the sequence (O95076 139-225 N203S) above, with L30V, S65N counted along it
sequence,measurement,setting,value
GGACCCCC,binding signal,[1],"8.73 upbm affinity estimate (log intensity, higher = more binding, comparable within an allelic series)"
same,binding signal,[2],"9.37 upbm affinity estimate (log intensity, higher = more binding, comparable within an allelic series)"
same,binding signal,[3],"8.99 upbm affinity estimate (log intensity, higher = more binding, comparable within an allelic series)"
same,binding signal,[4],"8.68 upbm affinity estimate (log intensity, higher = more binding, comparable within an allelic series)"
CCACGCTC,binding signal,[1],"8.98 upbm affinity estimate (log intensity, higher = more binding, comparable within an allelic series)"
same,binding signal,[5],"6.83 upbm affinity estimate (log intensity, higher = more binding, comparable within an allelic series)"
same,binding signal,[6],"6.88 upbm affinity estimate (log intensity, higher = more binding, comparable within an allelic series)"
same,binding signal,[7],"6.58 upbm affinity estimate (log intensity, higher = more binding, comparable within an allelic series)"
same,binding signal,[4],"9.03 upbm affinity estimate (log intensity, higher = more binding, comparable within an allelic series)"
GGCCTCCC,binding signal,[1],"8.93 upbm affinity estimate (log intensity, higher = more binding, comparable within an allelic series)"
same,binding signal,[8],"9.37 upbm affinity estimate (log intensity, higher = more binding, comparable within an allelic series)"
same,binding signal,[9],"9.63 upbm affinity estimate (log intensity, higher = more binding, comparable within an allelic series)"
same,binding signal,[10],"9.7 upbm affinity estimate (log intensity, higher = more binding, comparable within an allelic series)"
same,binding signal,[4],"9.02 upbm affinity estimate (log intensity, higher = more binding, comparable within an allelic series)"
ACATTAAC,binding signal,[1],"10 upbm affinity estimate (log intensity, higher = more binding, comparable within an allelic series)"
ATAAAAGC,binding signal,[1],"9.53 upbm affinity estimate (log intensity, higher = more binding, comparable within an allelic series)"
same,binding signal,[11],"10.9 upbm affinity estimate (log intensity, higher = more binding, comparable within an allelic series)"
same,binding signal,[12],"10.8 upbm affinity estimate (log intensity, higher = more binding, comparable within an allelic series)"
same,binding signal,[4],"10.3 upbm affinity estimate (log intensity, higher = more binding, comparable within an allelic series)"
ATAATACC,binding signal,[13],"10.4 upbm affinity estimate (log intensity, higher = more binding, comparable within an allelic series)"
GATACATC,binding signal,[13],"10.4 upbm affinity estimate (log intensity, higher = more binding, comparable within an allelic series)"
AGGCGCTC,binding signal,[1],"9.06 upbm affinity estimate (log intensity, higher = more binding, comparable within an allelic series)"
same,binding signal,[14],"6.32 upbm affinity estimate (log intensity, higher = more binding, comparable within an allelic series)"
same,binding signal,[15],"6.29 upbm affinity estimate (log intensity, higher = more binding, comparable within an allelic series)"
same,binding signal,[16],"10.5 upbm affinity estimate (log intensity, higher = more binding, comparable within an allelic series)"
same,binding signal,[17],"6.17 upbm affinity estimate (log intensity, higher = more binding, comparable within an allelic series)"
same,binding signal,[4],"8.87 upbm affinity estimate (log intensity, higher = more binding, comparable within an allelic series)"
same,binding signal,[18],"10.6 upbm affinity estimate (log intensity, higher = more binding, comparable within an allelic series)"
AGTTCGAG,binding signal,[19],"11.3 upbm affinity estimate (log intensity, higher = more binding, comparable within an allelic series)"
same,binding signal,[20],"11.6 upbm affinity estimate (log intensity, higher = more binding, comparable within an allelic series)"
TACATTAA,binding signal,[1],"10 upbm affinity estimate (log intensity, higher = more binding, comparable within an allelic series)"
same,binding signal,[21],"8.45 upbm affinity estimate (log intensity, higher = more binding, comparable within an allelic series)"
same,binding signal,[22],"11 upbm affinity estimate (log intensity, higher = more binding, comparable within an allelic series)"
same,binding signal,[23],"9.29 upbm affinity estimate (log intensity, higher = more binding, comparable within an allelic series)"
same,binding signal,[24],"9.07 upbm affinity estimate (log intensity, higher = more binding, comparable within an allelic series)"
same,binding signal,[25],"8.57 upbm affinity estimate (log intensity, higher = more binding, comparable within an allelic series)"
CCACGGGC,binding signal,[1],"9 upbm affinity estimate (log intensity, higher = more binding, comparable within an allelic series)"
same,binding signal,[8],"9.41 upbm affinity estimate (log intensity, higher = more binding, comparable within an allelic series)"
same,binding signal,[9],"9.46 upbm affinity estimate (log intensity, higher = more binding, comparable within an allelic series)"
same,binding signal,[10],"9.44 upbm affinity estimate (log intensity, higher = more binding, comparable within an allelic series)"
same,binding signal,[4],"9.06 upbm affinity estimate (log intensity, higher = more binding, comparable within an allelic series)"
CGGAGGCC,binding signal,[1],"8.93 upbm affinity estimate (log intensity, higher = more binding, comparable within an allelic series)"
same,binding signal,[26],"7.34 upbm affinity estimate (log intensity, higher = more binding, comparable within an allelic series)"
same,binding signal,[8],"9.47 upbm affinity estimate (log intensity, higher = more binding, comparable within an allelic series)"
same,binding signal,[27],"10.1 upbm affinity estimate (log intensity, higher = more binding, comparable within an allelic series)"
same,binding signal,[9],"9.47 upbm affinity estimate (log intensity, higher = more binding, comparable within an allelic series)"
same,binding signal,[10],"9.66 upbm affinity estimate (log intensity, higher = more binding, comparable within an allelic series)"
same,binding signal,[28],"10.3 upbm affinity estimate (log intensity, higher = more binding, comparable within an allelic series)"
same,binding signal,[29],"7.12 upbm affinity estimate (log intensity, higher = more binding, comparable within an allelic series)"
same,binding signal,[4],"8.97 upbm affinity estimate (log intensity, higher = more binding, comparable within an allelic series)"
CGTGGCAG,binding signal,[1],"9.05 upbm affinity estimate (log intensity, higher = more binding, comparable within an allelic series)"
same,binding signal,[26],"7.29 upbm affinity estimate (log intensity, higher = more binding, comparable within an allelic series)"
same,binding signal,[30],"8.07 upbm affinity estimate (log intensity, higher = more binding, comparable within an allelic series)"
same,binding signal,[27],"10.5 upbm affinity estimate (log intensity, higher = more binding, comparable within an allelic series)"
same,binding signal,[31],"7.05 upbm affinity estimate (log intensity, higher = more binding, comparable within an allelic series)"
same,binding signal,[32],"7.33 upbm affinity estimate (log intensity, higher = more binding, comparable within an allelic series)"
same,binding signal,[28],"10.4 upbm affinity estimate (log intensity, higher = more binding, comparable within an allelic series)"
same,binding signal,[29],"7.45 upbm affinity estimate (log intensity, higher = more binding, comparable within an allelic series)"
same,binding signal,[33],"7.05 upbm affinity estimate (log intensity, higher = more binding, comparable within an allelic series)"
same,binding signal,[4],"9.07 upbm affinity estimate (log intensity, higher = more binding, comparable within an allelic series)"
CCCAGCTC,binding signal,[1],"9.08 upbm affinity estimate (log intensity, higher = more binding, comparable within an allelic series)"
same,binding signal,[4],"9.08 upbm affinity estimate (log intensity, higher = more binding, comparable within an allelic series)"
AAGCAGGC,binding signal,[1],"9.08 upbm affinity estimate (log intensity, higher = more binding, comparable within an allelic series)"
same,binding signal,[4],"9.05 upbm affinity estimate (log intensity, higher = more binding, comparable within an allelic series)"
TAATATTA,binding signal,[1],"10 upbm affinity estimate (log intensity, higher = more binding, comparable within an allelic series)"
same,binding signal,[21],"8.61 upbm affinity estimate (log intensity, higher = more binding, comparable within an allelic series)"
same,binding signal,[25],"8.68 upbm affinity estimate (log intensity, higher = more binding, comparable within an allelic series)"
ATACATAC,binding signal,[13],"10.4 upbm affinity estimate (log intensity, higher = more binding, comparable within an allelic series)"
ATCATGAT,binding signal,[13],"10.4 upbm affinity estimate (log intensity, higher = more binding, comparable within an allelic series)"
AGATATCC,binding signal,[34],"10.9 upbm affinity estimate (log intensity, higher = more binding, comparable within an allelic series)"
